This is part of a sample that, as a whole, favours compounds with a hit. Of some 83,000 tested, about 20% had one in any assay.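 Values shown are percent growth following 48 h exposure of cells in 96-well plates to a single concentration of compound; below 10 was considered active.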 Active and inactive are the calls of the source.
How the values were obtained:
Assay in all cases: NCI-60 one-dose screen, 48 h (100 = growth as untreated, 0 = no growth, -100 = all killed)
Settings in all cases: 10 µM unless noted
[1] = system: NCI-H23 lung
[2] = system: NCI-H226 lung
[3] = system: NCI-H322M lung
[4] = system: HOP-62 NSCLC
[5] = system: NCI-H460 lung
[6] = system: HOP-92 NSCLC
[7] = system: NCI-H522 lung
[8] = system: A549/ATCC NSCLC
[9] = system: 786-0 renal
[10] = system: COLO 205 colon
[11] = system: DU-145 prostate
[12] = system: K-562 leukemia
[13] = system: MALME-3M melanoma
[14] = system: MDA-MB-231 breast
[15] = system: RXF 393 renal
[16] = system: SF-268 CNS
[17] = system: SF-295 CNS
[18] = system: SF-539 CNS
[19] = system: UACC-257 melanoma
[20] = system: M14 melanoma

Measured: growth

CNC(=O)c1cc(N2CCc3cc(NC(=O)Nc4ccc(N5CCN(C)CC5)c(C(F)(F)F)c4)ccc32)ccn1
active: [12] 0.938% | [15] -16% | [17] -49.8%
inactive: [1] 88.4% | [2] 99.4% | [3] 96.6% | [4] 76.7% | [5] 62.6% | [6] 69% | [7] 103% | [8] 68.6% | [9] 29.3% | [10] 104% | [11] 84.6% | [13] 67.8% | [14] 74.3% | [16] 80.4% | [18] 16.8% | [19] 104% | [20] 61.6%

O=C1C(SCc2ccccc2)=C(Cl)CN1c1ccccc1
active: [7] -48.8%
inactive: [1] 95.6% | [2] 101% | [3] 97.3% | [4] 104% | [5] 102% | [6] 94.5% | [8] 106% | [9] 104% | [10] 130% | [11] 102% | [12] 62% | [13] 94.6% | [14] 93.1% | [15] 105% | [16] 105% | [17] 97.8% | [18] 95% | [19] 106% | [20] 97.7%

CC(=O)/C(N=Nc1ccc2oc(=O)ccc2c1)=C(\C)O
inactive: [1] 27.5% | [2] 42.6% | [3] 55.1% | [4] 26.2% | [5] 14.6% | [7] 31% | [8] 23.6% | [9] 37.5% | [10] 15.2% | [11] 48.5% | [13] 58.3% | [14] 61.2% | [15] 51.6% | [16] 45.7% | [17] 22.5% | [18] 51.5% | [19] 37.5% | [20] 35.7%
active: [6] 2.61% | [12] 9.96%

CC(=O)Nc1ccccc1-c1nc2ccccc2s1
inactive: [1] 91.8% | [2] 98.9% | [3] 101% | [4] 101% | [5] 101% | [6] 96.6% | [7] 95.7% | [8] 106% | [9] 104% | [10] 113% | [11] 110% | [12] 113% | [13] 106% | [14] 99.2% | [15] 103% | [16] 101% | [17] 103% | [18] 100% | [19] 107% | [20] 103%

N#C/C(=C\c1ccc(-c2ccc(Cl)cc2)o1)C(=O)Nc1ncc(Cc2ccc(Br)cc2)s1
inactive: [2] 40.3% | [3] 19.1% | [9] 23.4% | [10] 41.1% | [12] 42.7% | [15] 33.1% | [16] 33.2% | [19] 46.6% | [20] 10.2%
active: [1] -30.6% | [4] 5.97% | [5] -78.1% | [6] 8.49% | [7] 4.79% | [8] -53% | [11] 9.81% | [13] -34.1% | [14] 3.41% | [17] -2.23% | [18] 1.63%

NS(=O)(=O)c1nnc(/N=C/c2c(O)[nH]c3ccccc23)s1
inactive: [1] 96.3% | [2] 95% | [3] 104% | [4] 86.6% | [5] 105% | [6] 88.1% | [7] 99.9% | [8] 108% | [9] 98.2% | [10] 115% | [11] 114% | [12] 110% | [13] 109% | [14] 92.3% | [15] 118% | [16] 102% | [17] 99.2% | [18] 96.3% | [19] 107% | [20] 94%

Cc1csc(/N=C(N)/N=C(\N)c2cccc(C#N)c2)n1
inactive: [1] 84.5% | [2] 86.5% | [3] 96.6% | [4] 64.6% | [5] 64.8% | [6] 27% | [7] 79.6% | [8] 71.9% | [9] 87.8% | [10] 76.1% | [11] 97.8% | [12] 43.5% | [13] 68.8% | [14] 88.7% | [15] 73.9% | [16] 77.4% | [17] 51.7% | [18] 76.7% | [19] 80.8% | [20] 45.2%

O=S(=O)(NCCCNc1nccc(-c2[nH]c(-c3ccccc3)nc2-c2ccc(F)c(O)c2)n1)c1cccc2ccccc12
inactive: [1] 64.9% | [2] 68% | [3] 98.2% | [4] 76.8% | [5] 35.5% | [6] 32.6% | [7] 64% | [8] 52.4% | [9] 59.8% | [10] 111% | [11] 61.5% | [12] 23.3% | [13] 32.8% | [14] 77.2% | [15] 75.4% | [16] 75.3% | [17] 45.7% | [18] 93.7% | [19] 44.1% | [20] 29.4%

Source: PubChem BioAssay (NCI)
